Source: PubChem BioAssay (EPA / NIEHS)
“And” between values parts separate entries of the source, which are not always exact repeats. Equal values may be shown once. Results filed as inconclusive are left out. The source made the active and inactive calls. How the source made its calls, unless noted: active means hit-call score of the fitted dose curve at least 0.9, where 1 is the maximum; inactive means score below 0.9.

Columns and labels:
[1] = read-out: Interleukin-8 (IL8), CXCL8 (gene 3576); assay: BSK_3C_IL8: BioMAP Diversity Plus: 3C Assay for Interleukin-8 (IL8) Biomarker Activity (AID 2283020); details: primary human endothelial cells (HUVEC); actives raise or lower the signal
Procedure, shortened: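 Primary human umbilical vein endothelial cells (3C system) were exposed to test chemical for 24 h, then IL-8 was quantified by ELISA. Responses were fitted bidirectionally against DMSO vehicle as baseline.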

[2] = read-out: Monokine induced gamma interferon (MIG), CXCL9 (gene 4283); assay: BSK_3C_MIG: BioMAP Diversity Plus: 3C Assay for Monokine induced gamma interferon (MIG) Biomarker Activity (AID 2283021); details: primary human endothelial cells (HUVEC); actives raise or lower the signal;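 on AC50: MIG protein level measured by immunoassay in the treated endothelial cultures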
Procedure, shortened: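 Primary human umbilical vein endothelial cells in the 3C system were exposed to chemical for 24 h, after which MIG was quantified by ELISA. Activity was fitted bidirectionally against DMSO as negative control and baseline.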

[3] = BSK_3C_SRB: Viability Assessment in the BioMAP Diversity Plus: 3C Assay (AID 2283023); details: primary human endothelial cells (HUVEC);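 further: fitted both ways against DMSO so a hit may be signal rise or drop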
Procedure, shortened: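 Human umbilical vein endothelial cells in the 3C system, treated 24 h. Total protein measured by 0.1% sulforhodamine B staining after 10% TCA fixation, read at 560 nm; bidirectional fit versus DMSO.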

[4] = read-out: Matrix Metallopeptidase 1 (MMP1), MMP1 (gene 4312); assay: BSK_BE3C_MMP1: BioMAP Diversity Plus: BE3C Assay for Matrix Metallopeptidase 1 (MMP1) Biomarker Activity (AID 2283024); details: primary human bronchial epithelial cells; actives raise or lower the signal
Procedure, shortened: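 Primary human bronchial epithelial cells were dosed with test chemicals, and MMP1 levels were measured by ELISA 24 h later. Data were fitted bidirectionally against DMSO as the negative control and activity baseline.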

[5] = BSK_3C_Vis: BioMAP Diversity Plus: 3C Assay for Morphology Visualization (AID 2283025); details: primary human endothelial cells (HUVEC);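 further: fitted both ways so gain or loss versus DMSO counts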
Procedure, shortened: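 Human umbilical vein endothelial cells in the 3C system were imaged by light microscopy 24 h after chemical dosing to record cell morphology. Activity was fitted bidirectionally against DMSO as negative control and baseline; the endpoint serves as a background control.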

[6] = read-out: Pselectin, SELP (gene 6403); assay: BSK_4H_Pselectin: BioMAP Diversity Plus: 4H Assay for Pselectin Biomarker Activity (AID 2283026); details: primary human endothelial cells (HUVEC); actives raise or lower the signal
Procedure, shortened: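 Primary human umbilical vein endothelial cells were exposed to test chemical for 24 h, then cell-surface P-selectin was quantified by ELISA. Activity was fitted bidirectionally against DMSO as negative control and baseline.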

[7] = BSK_4H_SRB: Viability Assessment in the BioMAP Diversity Plus: 4H Assay (AID 2283027); details: primary human endothelial cells (HUVEC);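 further: cells exposed to compound for 24 h before staining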;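 on AC50: curves fitted both ways versus DMSO so AC50 may be loss or gain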
Procedure, shortened: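 Absorbance at 560 nm of SRB-stained total protein served as the viability read-out in confluent primary human umbilical vein endothelium 24 h after chemical treatment. Curves were fitted bidirectionally against DMSO as negative control.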

[8] = BSK_BE3C_SRB: Viability Assessment in the BioMAP Diversity Plus: BE3C Assay (AID 2283028); details: primary human bronchial epithelial cells;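 on AC50: fitted both ways so AC50 may mark signal gain or loss versus DMSO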
Procedure, shortened: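 Human bronchial epithelial primary cells in confluent culture, 24 h after chemical dosing; total protein by 0.1% SRB staining after 10% TCA fixation, read at 560 nm. Bidirectional fitting versus DMSO baseline.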

[9] = read-out: Thrombomodulin, THBD (gene 7056); assay: BSK_3C_Thrombomodulin: BioMAP Diversity Plus: 3C Assay for Thrombomodulin Biomarker Activity (AID 2283029); details: primary human endothelial cells (HUVEC); actives raise or lower the signal
Procedure, shortened: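 Primary human umbilical vein endothelial cells (3C system) were exposed to chemical for 24 h, then thrombomodulin levels were measured by ELISA. Activity was fitted bidirectionally against the DMSO negative control as baseline.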

[10] = biological target: human Vitamin D Receptor (VDR), VDR (gene 7421) (UniProt P11473); assay: ATG_VDR_TRANS: Attagene TRANS-FACTORIAL HepG2 Assay for human Vitamin D Receptor (VDR) (AID 2283022; active means hit-call score of the fitted dose curve at least 0.9, where 1 is the maximum)
Procedure, shortened: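 HepG2 cells were transiently transfected with GAL4-UAS reporter units and a chimeric VDR-Gal4 construct, then dosed for 24 hours. Reporter mRNA was quantified by RT-PCR, fluorescent labeling, HpaI digestion and capillary electrophoresis; gain of signal analysed vs DMSO.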

Measured: AC50

Chain of human Vitamin D Receptor (VDR), VDR (gene 7421) (P11473 whole entry, looked up, the tested form may be a part): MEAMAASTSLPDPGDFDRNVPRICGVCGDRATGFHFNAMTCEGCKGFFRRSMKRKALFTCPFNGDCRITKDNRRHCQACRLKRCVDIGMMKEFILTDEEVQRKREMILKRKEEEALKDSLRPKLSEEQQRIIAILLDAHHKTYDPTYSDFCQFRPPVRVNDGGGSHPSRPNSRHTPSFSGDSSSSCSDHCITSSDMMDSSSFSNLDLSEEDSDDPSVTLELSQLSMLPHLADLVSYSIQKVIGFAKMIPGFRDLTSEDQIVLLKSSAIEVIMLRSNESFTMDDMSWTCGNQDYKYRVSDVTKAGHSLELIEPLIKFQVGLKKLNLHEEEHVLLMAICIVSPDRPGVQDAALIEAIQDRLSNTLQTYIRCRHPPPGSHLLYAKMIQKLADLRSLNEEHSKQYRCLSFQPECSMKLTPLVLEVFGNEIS

CCC(C)(C)c1ccc(O)cc1
not listed: [10]
inactive: all other assays above

O=S1(=O)OCC2C(CO1)C1(Cl)C(Cl)=C(Cl)C2(Cl)C1(Cl)Cl (stereo unspecified)
active: [3] 20 µM | [6] 12.2 µM | [7] 12.3 µM
not listed: [10]
inactive: all other assays above

CC(O)C(F)(F)C(F)(F)F (stereo unspecified)
not listed: [5]
inactive: all other assays above

O=C(O)C(F)(F)OC(F)(F)C(F)(F)OC(F)(F)F
not listed: [5]
inactive: all other assays above

CCCCCCCc1ccc(O)cc1
active: [1] 38.1 µM | [2] 38.4 µM | [3] 39.2 µM | [4] 37.5 µM | [5] 22.3 µM | [6] 30.9 µM | [7] 36.1 µM | [8] 38.1 µM
inactive: [10] | [9]

O=C(O)C(F)(F)C(F)(F)C(=O)O
not listed: [5]
inactive: all other assays above

CC(Cl)CN(C)C (stereo unspecified)
inactive: all assays above

COC(=O)C(F)(F)C(F)(F)OC(F)(C(F)(F)F)C(F)(F)OC(F)=C(F)F (stereo unspecified)
active: [4] 1.48 µM and 2.55 µM
not listed: [5]
inactive: all other assays above

N#Cc1c(-c2ccc(Cl)cc2)[nH]c(C(F)(F)F)c1Br
inactive: [2] | [10] | [4] | [8]
active: [1] 0.0221 µM | [3] 1.61 µM | [5] 7.8 µM | [6] 0.117 µM | [7] 0.0374 µM | [9] 5.07 µM

O=C(O)C(Cl)Cl
not listed: [10]
inactive: all other assays above

OCC(F)(F)OC(F)(F)C(F)(F)OC(F)(F)CO
not listed: [5]
inactive: all other assays above

O=P(OCC(Br)CBr)(OCC(Br)CBr)OCC(Br)CBr (stereo unspecified)
inactive: [2] | [6] | [8] | [9]
active: [1] 17.4 µM | [3] 10.3 µM | [4] 3.88 µM | [5] 12.4 µM | [7] 1.54 µM

OCC(F)(F)OC(F)(F)C(F)(F)OC(F)(F)C(F)(F)OC(F)(F)F
inactive: [10] | [4] | [8] | [9]
active: [1] 40.7 µM and 42.9 µM | [2] 38.9 µM and 48.5 µM | [3] 25.7 µM and 49.8 µM | [6] 52.2 µM and 44.9 µM | [7] 47.5 µM and 18.3 µM

OCC1CO1 (stereo unspecified)
not listed: [10]
inactive: all other assays above

O=C(O)C=CC(F)(C(F)(F)F)C(F)(F)F
not listed: [5]
inactive: all other assays above

CC(Cl)(Cl)C(=O)O
not listed: [10]
inactive: all other assays above

c1ccc2c(c1)Nc1ccccc1S2
not listed: [10]
inactive: all other assays above
